Reference: PubChem BioAssay (NCI)
The panel holds about 83,000 compounds, 20% with a hit somewhere; the sample as a whole holds those more often.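 The test compound was applied at a single concentration to cells in 96-well plates for 48 hours, and percent growth was recorded.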 A number with no mark means an inactive call. Active and inactive are the calls of the source. How the source made its calls: active means growth percent below 10; inactive means the rest.

Assays:
Assay in all cases: NCI-60 one-dose screen, 48 h (100 = growth as untreated, 0 = no growth, -100 = all killed)
Conditions in all cases: 10 µM unless noted
[1] = test system: DU-145 prostate
[2] = test system: K-562 leukemia
[3] = test system: MALME-3M melanoma
[4] = test system: MDA-MB-231 breast
[5] = test system: RXF 393 renal
[6] = test system: SF-268 CNS
[7] = test system: SF-295 CNS
[8] = test system: SF-539 CNS
[9] = test system: UACC-257 melanoma
[10] = test system: M14 melanoma

| SMILES | growth [1] | growth [2] | growth [3] | growth [4] | growth [5] | growth [6] | growth [7] | growth [8] | growth [9] | growth [10] |
| --- | --- | --- | --- | --- | --- | --- | --- | --- | --- | --- |
| C#CCN(C)CCCOc1ccc(NCc2ccc(C(=O)NO)cc2)cc1Cl | 25.7% | 15.5% | 16.9% | 35.8% | -3.35% (active) | 30.3% | 0.985% (active) | 23.9% | 10.3% | 29% |
| N#C/C(=C\c1cccc2c1OCO2)C(=O)Nc1sc2c(c1C#N)CCCC2 | 111% | 104% | 105% | 95.6% | 123% | 103% | 97.2% | 97% | 110% | 97.5% |
| Clc1ccc2[nH]cc(-c3nn4cc(-c5cccnc5)nc4s3)c2c1 | 107% | 94.7% | 90.6% | 71.7% | 113% | 107% | 96.7% | 95.6% | 109% | 99.2% |
| O=C(N/N=C/c1cc2ccccc2nc1Cl)c1cc(-c2nc3ccccc3[nH]2)nc2ccccc12 | 87.7% | 83.6% | 124% | 99% | 96.2% | 87.8% | 89.7% | 103% | 118% | 109% |
| Cc1ccc(/C(N)=N/C(N)=N/c2nc3ccccc3s2)cc1 | 96.5% | 82.5% | 110% | 89.9% | 103% | 103% | 32.9% | 108% | 111% | 107% |
| O=C(CCCCCCN1CC(=O)N2[C@@H](c3ccccc3Br)c3[nH]c4ccccc4c3C[C@H]2C1=O)NO | 62.7% | 22.6% | 14.4% | 50% | 43.1% | 79.6% | 55.3% | 51% | 39.9% | 42.1% |
| CC[C@]12C=CCN3CC[C@@]4(c5ccc(OC)cc5N(C)[C@H]4[C@@](O)(C(=O)OC)[C@@H]1OC(=O)CCN1CCc4ccccc4C1)[C@@H]32 | 106% | 75.4% | 89.2% | 84.9% | -95.9% (active) | 85.2% | 104% | 95.9% | 100% | 98.2% |
| O=C(CSc1nnc(-c2cccs2)n1-c1ccccc1)Nc1ccccc1 | 83.3% | 49.6% | 35.2% | 76.4% | 59.8% | 60% | 90.1% | 60.7% | 85.4% | 88.2% |
| COc1ccc(C(=NNS(=O)(=O)c2ccc(C)cc2)c2ccccc2)cc1OC | 103% | 94.3% | 87.7% | 91.2% | 105% | 95.5% | 87.7% | 105% | 96.5% | 102% |
| Cc1cc(C)cc(NC2=C(Cl)C(=O)c3nc(C)ccc3C2=O)c1 | 2.27% (active) | 6.63% (active) | 76.1% | 53.8% | 75% | 85.2% | 77.2% | 71.5% | 30.1% | 72.8% |
| CN1CCN(Cc2ccc(NC(=O)c3cncc(C#Cc4cnc5ccc(N6CCOCC6)nn45)c3)cc2C(F)(F)F)CC1 | -84.7% (active) | -0.943% (active) | -86.2% (active) | -56.4% (active) | -77.9% (active) | -62.1% (active) | -84.8% (active) | -90.8% (active) | -29.5% (active) | -74.4% (active) |
| O=C1[C@@H]2Cc3c([nH]c4ccccc34)[C@H](c3ccc(Cl)cc3)N2C(=O)CN1C1CCN(Cc2ccccc2)CC1 | 56.1% | 9.57% (active) | 74.5% | 68.6% | 57.6% | 50.5% | 70.6% | 77.6% | 61.4% | 27.9% |
| CCOC(=O)c1ccc(NC2=CC(=O)C(C)=C(C)C2=O)cc1 | 109% | 61.6% | 97.1% | 75.2% | 93.2% | 85.6% | 52.1% | 99.2% | 84.1% | 89.7% |
| CCOP(=O)(OCC)OC[C@]12CCC(C)(C)CC1C1=CC[C@@H]3[C@@]4(C)CCCNC(C)(C)[C@@H]4CC[C@@]3(C)[C@]1(C)CC2 (stereo not given in full) | 82.6% | 2.53% (active) | 103% | 81.1% | 64% | 80.2% | 99.3% | 86.3% | 98.2% | 83.3% |
| O=S(=O)(Oc1ccc(-c2cn3ccoc3n2)cc1)C1CCCCC1 | 107% | 89.5% | 103% | 105% | 122% | 108% | 93.8% | 97% | 106% | 104% |
| COc1ccc([C@H]2C(=O)N(c3cc(OC)c(OC)c(OC)c3)[C@@H]2c2ccc(OC)c(O)c2)cc1 | 16.7% | 9.93% (active) | 67.8% | 17.5% | 6.67% (active) | 29.1% | 18.5% | -1.89% (active) | 58.1% | 4.54% (active) |
| CCc1cc2c(cc1Cl)nc1c(=O)[nH]c(=O)nc-1n2CCOCC(C)C | 95% | 42.1% | 2.24% (active) | 55.8% | 80.5% | 80% | 60% | 79.3% | 36.6% | 49.4% |
| C#C[C@]1(O)CC[C@H]2[C@@H]3CC=C4c5sc(N(C)c6ccccc6)nc5CC[C@]4(C)[C@H]3CC[C@@]21C | 95.4% | 2.88% (active) | 110% | 98.6% | 75.8% | 88% | 68.8% | 48.7% | 90.8% | 54.3% |
| CC(Nc1c(C#N)cnc2ccc(-c3cncc(O)c3)cc12)c1ccccc1 (stereo not given) | 3.93% (active) | 15.3% | -34.1% (active) | 14.4% | -24.6% (active) | 2.54% (active) | -13% (active) | 0.714% (active) | 18.2% | 4.07% (active) |
| C=C(C)[C@@H]1CC[C@]2(C(=O)O)CC[C@]3(C)[C@H](CC[C@@H]4[C@@]5(C)C/C(=C/c6ccccn6)C(=O)C(C)(C)[C@@H]5CC[C@]43C)[C@@H]12 | 45.5% | 29.3% | 72.5% | 61.7% | 62.1% | 51.5% | 34% | 46.8% | 46.5% | 59% |
| O=C(/C=C/c1cccc(C(F)(F)F)c1)Nc1cccc(C(F)(F)F)c1 | 30.1% | 23.2% | 84.7% | 108% | 88.7% | 70.7% | 10.5% | 97.1% | 87.5% | 56.8% |
| N#C/C(=N\Nc1ccc(F)cc1)C(=O)Nc1cc(-c2ccccc2)nn1-c1ccccc1 | 22.9% | 12.8% | -17% (active) | -6.26% (active) | -2.63% (active) | 14.5% | 2.07% (active) | 8.69% (active) | -13.5% (active) | 18.3% |
| COc1ccc(NC(=O)CCCCCCNC(=O)C(O)(O)C(F)(F)F)cc1 | 28.7% | 21.7% | 18.8% | 59.5% | 0.972% (active) | 56.5% | 24.3% | 48.7% | 48.7% | 49.6% |
| Cc1ccc(OCc2occc2C(=O)N2CCOCC2)cc1 | 103% | 98.9% | 102% | 109% | 99.8% | 97.5% | 96.3% | 100% | 116% | 99.3% |
| COc1ccc(-c2c3c(cn2Cc2cccc(OC)c2)-c2oncc2CCC3)cc1 | 101% | 85.6% | 95.6% | 101% | 111% | 99.5% | 97% | 97.8% | 96.6% | 91.6% |
| C[C@]12CC[C@H]3[C@@H](CC=C4C[C@@H](O)CC[C@@]43C)[C@@H]1CC[C@@H]2[C@](C)(O)CCc1cccnc1 | 53.5% | 26.4% | 47% | 77.2% | 66.4% | 70.7% | 45% | 66.2% | 53.8% | 85.6% |
